Laboratory results published in the supplement of paper PMC12669032.
Unmarked numbers belong to inactive results.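 How the source made its calls: active = AUC reduced over 20% with Padj below 0.05 in at least 2 of 3 replicates; inactive = otherwise.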

Tests used:
Assay in all cases: growth AUC relative to DMSO control (median of replicates) (fraction); higher = more growth (less inhibition), active = hit call of the paper
Settings in all cases: 20 µM; 24 h
[1] = tested on: Akkermansia muciniphila
Outline: (§1)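 Three biological replicates, each grown on a separate day, were combined as a median for every value. In each, a gut bacterial monoculture in mGAM started at OD600 0.05 and grew anaerobically at 37 °C with 20 µM compound (1% DMSO), with OD600 read hourly over 24 h. Area under the growth curve was normalised against the plate median of solvent-only wells, or against row and column medians on the industrial chemical plate, after the minimum OD was set to 0.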

[2] = tested on: Bacteroides caccae
Outline: as §1

[3] = tested on: Bacteroides clarus
Outline: as §1

[4] = tested on: Bacteroides dorei
Outline: as §1

[5] = tested on: Bacteroides stercoris
Outline: as §1

[6] = tested on: Bacteroides thetaiotaomicron
Outline: as §1

[7] = tested on: Bacteroides uniformis
Outline: as §1

[8] = tested on: Bifidobacterium longum subsp. longum
Outline: as §1

[9] = tested on: Clostridium difficile
Outline: as §1

[10] = tested on: Collinsella aerofaciens
Outline: as §1

O=C(Nc1ccc(O)cc1-c1ccc(Cl)cc1)c1cccnc1Cl
growth AUC [1]: 0.889
growth AUC [2]: 1.02
growth AUC [3]: 0.976
growth AUC [4]: 1.03
growth AUC [5]: 0.964
growth AUC [6]: 1.01
growth AUC [7]: 1
growth AUC [8]: 1.01
growth AUC [9]: 1.03
growth AUC [10]: 1.02

COC(=O)CSc1cc(N=c2sc(=O)n3n2CCCC3)c(F)cc1Cl
growth AUC [1]: 1.11
growth AUC [2]: 1
growth AUC [3]: 0.999
growth AUC [4]: 0.945
growth AUC [5]: 1.04
growth AUC [6]: 0.94
growth AUC [7]: 0.988
growth AUC [8]: 0.985
growth AUC [9]: 0.982
growth AUC [10]: 1.01

[O-][n+]1nc(-n2ccnc2)nc2ccc(Cl)cc21
growth AUC [1]: 0.972
growth AUC [2]: 1.07
growth AUC [3]: 1
growth AUC [4]: 1.05
growth AUC [5]: 0.911
growth AUC [6]: 0.99
growth AUC [7]: 1.04
growth AUC [8]: 0.974
growth AUC [9]: 0.957
growth AUC [10]: 0.964

c1ccc(CNc2ncnc3nc[nH]c23)cc1
growth AUC [1]: 1.07
growth AUC [2]: 1.02
growth AUC [3]: 0.992
growth AUC [4]: 0.983
growth AUC [5]: 0.995
growth AUC [6]: 1.03
growth AUC [7]: 1.06
growth AUC [8]: 0.975
growth AUC [9]: 0.932
growth AUC [10]: 1

Oc1cccc2ccccc12
growth AUC [1]: 1
growth AUC [2]: 1.04
growth AUC [3]: 1
growth AUC [4]: 0.987
growth AUC [5]: 0.943
growth AUC [6]: 0.993
growth AUC [7]: 0.976
growth AUC [8]: 0.999
growth AUC [9]: 0.98
growth AUC [10]: 0.959

CCOC(=O)Nc1cccc(OC(=O)Nc2cccc(C)c2)c1
growth AUC [1]: 1.05
growth AUC [2]: 0.951
growth AUC [3]: 0.948
growth AUC [4]: 0.882
growth AUC [5]: 0.932
growth AUC [6]: 0.979
growth AUC [7]: 1.02
growth AUC [8]: 1.02
growth AUC [9]: 0.966
growth AUC [10]: 0.901

NC(=O)C1CO1 (stereo not given)
growth AUC [1]: 0.657 (active)
growth AUC [2]: 0.982
growth AUC [3]: 0.971
growth AUC [4]: 0.864
growth AUC [5]: 0.586 (active)
growth AUC [6]: 0.972
growth AUC [7]: 0.912
growth AUC [8]: 0.929
growth AUC [9]: 1.01
growth AUC [10]: 0.933

c1ccc(Nc2ccccc2)cc1
growth AUC [1]: 0.883
growth AUC [2]: 1.01
growth AUC [3]: 0.94
growth AUC [4]: 1.03
growth AUC [5]: 0.951
growth AUC [6]: 1
growth AUC [7]: 0.981
growth AUC [8]: 0.953
growth AUC [9]: 0.999
growth AUC [10]: 1.01

Nc1cccc(O)c1
growth AUC [1]: 0.979
growth AUC [2]: 1.03
growth AUC [3]: 1.02
growth AUC [4]: 1
growth AUC [5]: 0.939
growth AUC [6]: 1.03
growth AUC [7]: 1.03
growth AUC [8]: 1.06
growth AUC [9]: 1.03
growth AUC [10]: 0.998

COc1nc(N)nc(NC(C)(C)C)n1
growth AUC [1]: 1.01
growth AUC [2]: 0.996
growth AUC [3]: 0.965
growth AUC [4]: 1.03
growth AUC [5]: 0.967
growth AUC [6]: 1.01
growth AUC [7]: 1
growth AUC [8]: 1.01
growth AUC [9]: 0.98
growth AUC [10]: 0.959

CCOCN(C(=O)C(=O)O)c1c(C)cccc1CC
growth AUC [1]: 0.978
growth AUC [2]: 1.01
growth AUC [3]: 0.989
growth AUC [4]: 1.02
growth AUC [5]: 1.02
growth AUC [6]: 1.01
growth AUC [7]: 1.01
growth AUC [8]: 1.01
growth AUC [9]: 0.986
growth AUC [10]: 1.02

CN(C)C(=O)Nc1cc(C(C)(C)C)on1
growth AUC [1]: 0.918
growth AUC [2]: 1.01
growth AUC [3]: 0.997
growth AUC [4]: 1.01
growth AUC [5]: 0.998
growth AUC [6]: 0.995
growth AUC [7]: 1.01
growth AUC [8]: 1.01
growth AUC [9]: 0.987
growth AUC [10]: 0.989

c1cc2ccc3ccc4ccc5cccc6c(c1)c2c3c4c56
growth AUC [1]: 0.936
growth AUC [2]: 1
growth AUC [3]: 1
growth AUC [4]: 1.01
growth AUC [5]: 1
growth AUC [6]: 1
growth AUC [7]: 1
growth AUC [8]: 1.03
growth AUC [9]: 0.971
growth AUC [10]: 0.993

COC(=O)CC(NC(=O)[C@@H](NC(=O)OC(C)C)C(C)C)c1ccc(Cl)cc1 (stereo not given in full)
growth AUC [1]: 1.08
growth AUC [2]: 0.934
growth AUC [3]: 0.991
growth AUC [4]: 1.02
growth AUC [5]: 1.34
growth AUC [6]: 0.981
growth AUC [7]: 0.934
growth AUC [8]: 1.01
growth AUC [9]: 1.01
growth AUC [10]: 0.963

CC(C)(C)C(O)/C(=C\c1ccc(Cl)cc1)n1cncn1 (stereo not given)
growth AUC [1]: 1.05
growth AUC [2]: 0.903
growth AUC [3]: 0.987
growth AUC [4]: 0.919
growth AUC [5]: 1.19
growth AUC [6]: 0.958
growth AUC [7]: 0.973
growth AUC [8]: 1.04
growth AUC [9]: 0.991
growth AUC [10]: 0.969

CCSC(=O)N(CC(C)C)CC(C)C
growth AUC [1]: 0.967
growth AUC [2]: 1.05
growth AUC [3]: 1
growth AUC [4]: 1.02
growth AUC [5]: 0.987
growth AUC [6]: 1.01
growth AUC [7]: 0.994
growth AUC [8]: 0.842
growth AUC [9]: 0.993
growth AUC [10]: 1.04

CN1CCC[C@H]1c1cccnc1
growth AUC [1]: 0.753
growth AUC [2]: 0.995
growth AUC [3]: 0.997
growth AUC [4]: 1.04
growth AUC [5]: 1
growth AUC [6]: 0.984
growth AUC [7]: 0.981
growth AUC [8]: 1.01
growth AUC [9]: 0.951
growth AUC [10]: 1.04

CN(C)C(=O)c1cccnc1S(N)(=O)=O
growth AUC [1]: 1.05
growth AUC [2]: 1.01
growth AUC [3]: 1.04
growth AUC [4]: 1.03
growth AUC [5]: 1.01
growth AUC [6]: 0.988
growth AUC [7]: 1.04
growth AUC [8]: 1.02
growth AUC [9]: 1.05
growth AUC [10]: 1.01

Cc1cc(C)cc(OCC(C)Nc2nc(N)nc(C(C)(C)F)n2)c1 (stereo not given)
growth AUC [1]: 1.07
growth AUC [2]: 0.889
growth AUC [3]: 0.889
growth AUC [4]: 0.978
growth AUC [5]: 0.746
growth AUC [6]: 0.912
growth AUC [7]: 0.962
growth AUC [8]: 1.03
growth AUC [9]: 0.983
growth AUC [10]: 0.929

CCOC(=O)C1CC(=O)C(=C(O)C2CC2)C(=O)C1 (stereo not given)
growth AUC [1]: 1.01
growth AUC [2]: 1.03
growth AUC [3]: 0.965
growth AUC [4]: 0.979
growth AUC [5]: 0.982
growth AUC [6]: 1
growth AUC [7]: 0.972
growth AUC [8]: 1.03
growth AUC [9]: 1.01
growth AUC [10]: 0.986

COC(=O)CCCOc1ccc(Cl)cc1Cl
growth AUC [1]: 1.01
growth AUC [2]: 0.964
growth AUC [3]: 1.02
growth AUC [4]: 0.922
growth AUC [5]: 0.997
growth AUC [6]: 1.01
growth AUC [7]: 0.945
growth AUC [8]: 1.04
growth AUC [9]: 0.973
growth AUC [10]: 0.987

CC(C)c1cc(Oc2ccccc2)cc(C(C)C)c1NC(=S)NC(C)(C)C
growth AUC [1]: 0.863
growth AUC [2]: 0.984
growth AUC [3]: 0.96
growth AUC [4]: 0.983
growth AUC [5]: 0.98
growth AUC [6]: 0.97
growth AUC [7]: 0.998
growth AUC [8]: 0.929
growth AUC [9]: 0.957
growth AUC [10]: 1.03

O=S(Cc1ccc(Cl)cc1)c1ccc(Cl)cc1 (stereo not given)
growth AUC [1]: 0.934
growth AUC [2]: 0.961
growth AUC [3]: 0.978
growth AUC [4]: 0.986
growth AUC [5]: 0.964
growth AUC [6]: 0.946
growth AUC [7]: 0.983
growth AUC [8]: 1.05
growth AUC [9]: 0.977
growth AUC [10]: 0.972

N#CC(=NOCC1OCCO1)c1ccccc1
growth AUC [1]: 1.03
growth AUC [2]: 0.834
growth AUC [3]: 0.992
growth AUC [4]: 0.963
growth AUC [5]: 1.06
growth AUC [6]: 0.981
growth AUC [7]: 0.96
growth AUC [8]: 1.06
growth AUC [9]: 1.02
growth AUC [10]: 0.936

CCNC(=O)[C@@H](C)OC(=O)Nc1ccccc1
growth AUC [1]: 0.912
growth AUC [2]: 0.991
growth AUC [3]: 1.02
growth AUC [4]: 0.992
growth AUC [5]: 1.06
growth AUC [6]: 1.01
growth AUC [7]: 0.969
growth AUC [8]: 0.976
growth AUC [9]: 1.03
growth AUC [10]: 1.1
